# Columns and labels:
# Assay in all cases: DAPPL (digital affinity profiling via proximity ligation, sequencing); 10 mM Tris-HCl pH 7.5, 50 mM NaCl, 1 mM DTT, 4% glycerol, room temperature, 30 min; GST-TFs on glutathione beads, 16-mer random dsDNA library, 0.1% formaldehyde crosslink after washing; high values mean tight binding
# [1] = molecular target: T1, FLI1 (Homo sapiens, UniProt Q01543 1-452); conditions: protein: recombinant; tags: N-terminal GST; dsDNA, one strand shown
# T1 sequence: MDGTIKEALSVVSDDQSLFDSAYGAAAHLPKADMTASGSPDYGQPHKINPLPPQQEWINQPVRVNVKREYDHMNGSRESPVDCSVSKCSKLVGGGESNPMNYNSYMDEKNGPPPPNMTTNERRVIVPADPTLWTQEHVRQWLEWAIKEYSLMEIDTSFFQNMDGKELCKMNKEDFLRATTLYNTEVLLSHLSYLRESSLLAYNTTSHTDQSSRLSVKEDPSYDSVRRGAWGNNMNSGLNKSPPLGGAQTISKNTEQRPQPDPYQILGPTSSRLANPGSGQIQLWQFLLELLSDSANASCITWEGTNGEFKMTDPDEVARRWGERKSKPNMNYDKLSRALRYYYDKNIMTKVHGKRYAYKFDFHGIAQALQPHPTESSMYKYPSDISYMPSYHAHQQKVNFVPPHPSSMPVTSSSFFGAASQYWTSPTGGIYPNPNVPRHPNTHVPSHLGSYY
# Method in brief: (§1)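 Human transcription factors fused to GST were expressed in yeast, captured on glutathione beads, given DNA barcodes and pooled with a GST-only negative control. Pools were incubated with 200 nmole of a 16-mer random double-stranded DNA library in Tris/NaCl/DTT/glycerol buffer at room temperature for 30 min. They were then washed, crosslinked with 0.1% formaldehyde, proximity-ligated (BsaI/T4 ligase, 1 h, 37 °C), PCR-amplified and sequenced on an Illumina NextSeq500. Binding signal is each 6-mer's read frequency for a factor divided by its frequency for the GST control.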
# [2] = molecular target: T2, ELK1 (Homo sapiens, UniProt P19419 1-428); conditions: protein: recombinant; tags: N-terminal GST; dsDNA, one strand shown
# T2 sequence: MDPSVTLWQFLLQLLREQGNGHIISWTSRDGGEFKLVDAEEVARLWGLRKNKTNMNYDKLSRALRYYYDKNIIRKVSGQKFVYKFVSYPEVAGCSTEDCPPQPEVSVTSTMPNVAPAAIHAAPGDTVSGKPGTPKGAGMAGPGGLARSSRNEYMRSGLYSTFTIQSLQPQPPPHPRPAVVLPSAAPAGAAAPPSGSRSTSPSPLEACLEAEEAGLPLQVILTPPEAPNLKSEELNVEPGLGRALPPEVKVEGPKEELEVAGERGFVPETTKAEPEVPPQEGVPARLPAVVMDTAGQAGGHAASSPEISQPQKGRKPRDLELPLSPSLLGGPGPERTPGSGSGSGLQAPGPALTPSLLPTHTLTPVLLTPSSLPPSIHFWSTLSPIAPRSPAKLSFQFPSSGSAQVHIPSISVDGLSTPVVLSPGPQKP
# Method in brief: as §1
# [3] = molecular target: T3, GABPA (Homo sapiens, UniProt Q06546 1-454); conditions: protein: recombinant; tags: N-terminal GST; dsDNA, one strand shown
# T3 sequence: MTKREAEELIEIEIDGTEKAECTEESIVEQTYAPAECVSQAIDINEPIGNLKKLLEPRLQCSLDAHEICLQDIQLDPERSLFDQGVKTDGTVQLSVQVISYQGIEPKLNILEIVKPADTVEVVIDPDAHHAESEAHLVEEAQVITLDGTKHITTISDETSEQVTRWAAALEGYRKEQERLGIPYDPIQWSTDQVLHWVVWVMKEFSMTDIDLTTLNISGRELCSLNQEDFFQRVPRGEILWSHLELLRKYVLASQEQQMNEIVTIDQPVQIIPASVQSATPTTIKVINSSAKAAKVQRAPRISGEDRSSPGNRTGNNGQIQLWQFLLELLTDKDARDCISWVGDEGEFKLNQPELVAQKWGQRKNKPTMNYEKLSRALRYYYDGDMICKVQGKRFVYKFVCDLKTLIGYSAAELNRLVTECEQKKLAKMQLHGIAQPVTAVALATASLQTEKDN
# Method in brief: as §1
# [4] = molecular target: T4, ERG (Homo sapiens, UniProt P11308 1-479); conditions: protein: recombinant; tags: N-terminal GST; dsDNA, one strand shown
# T4 sequence: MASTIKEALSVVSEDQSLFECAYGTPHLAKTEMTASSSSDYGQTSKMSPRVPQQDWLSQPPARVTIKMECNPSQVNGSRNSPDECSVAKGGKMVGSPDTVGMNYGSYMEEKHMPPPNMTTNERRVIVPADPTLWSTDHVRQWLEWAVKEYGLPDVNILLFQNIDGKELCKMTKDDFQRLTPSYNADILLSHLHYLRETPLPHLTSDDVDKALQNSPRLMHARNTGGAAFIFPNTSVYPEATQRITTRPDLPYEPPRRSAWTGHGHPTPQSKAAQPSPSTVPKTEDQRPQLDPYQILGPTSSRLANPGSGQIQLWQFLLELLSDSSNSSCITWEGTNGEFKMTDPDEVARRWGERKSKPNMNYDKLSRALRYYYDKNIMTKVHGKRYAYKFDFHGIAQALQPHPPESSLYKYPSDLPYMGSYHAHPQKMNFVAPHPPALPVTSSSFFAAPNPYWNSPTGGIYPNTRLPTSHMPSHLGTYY
# Method in brief: as §1
# [5] = molecular target: ELF1 (Homo sapiens, UniProt P32519 1-619); conditions: protein: recombinant; tags: N-terminal GST; dsDNA, one strand shown
# Sequence of ELF1 (P32519 whole entry): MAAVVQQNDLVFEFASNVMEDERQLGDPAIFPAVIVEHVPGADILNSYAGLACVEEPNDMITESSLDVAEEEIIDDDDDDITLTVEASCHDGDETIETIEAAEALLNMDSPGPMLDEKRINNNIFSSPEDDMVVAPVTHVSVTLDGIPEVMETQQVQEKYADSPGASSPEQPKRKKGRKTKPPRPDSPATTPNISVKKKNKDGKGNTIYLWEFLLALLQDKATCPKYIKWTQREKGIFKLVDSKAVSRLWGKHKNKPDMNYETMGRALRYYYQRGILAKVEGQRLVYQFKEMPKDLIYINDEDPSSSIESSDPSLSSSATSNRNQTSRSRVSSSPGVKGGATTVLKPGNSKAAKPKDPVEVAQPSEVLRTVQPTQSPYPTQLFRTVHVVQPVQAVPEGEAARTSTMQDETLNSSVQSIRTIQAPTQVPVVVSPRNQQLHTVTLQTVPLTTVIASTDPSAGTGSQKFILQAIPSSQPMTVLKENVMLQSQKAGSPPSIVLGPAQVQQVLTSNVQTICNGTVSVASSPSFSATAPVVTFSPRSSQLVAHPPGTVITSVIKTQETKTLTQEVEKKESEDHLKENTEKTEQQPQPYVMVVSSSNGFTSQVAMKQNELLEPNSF
# Method in brief: as §1
# [6] = molecular target: T5, EHF (Homo sapiens, UniProt Q9NZC4 1-300); conditions: protein: recombinant; tags: N-terminal GST; dsDNA, one strand shown
# T5 sequence: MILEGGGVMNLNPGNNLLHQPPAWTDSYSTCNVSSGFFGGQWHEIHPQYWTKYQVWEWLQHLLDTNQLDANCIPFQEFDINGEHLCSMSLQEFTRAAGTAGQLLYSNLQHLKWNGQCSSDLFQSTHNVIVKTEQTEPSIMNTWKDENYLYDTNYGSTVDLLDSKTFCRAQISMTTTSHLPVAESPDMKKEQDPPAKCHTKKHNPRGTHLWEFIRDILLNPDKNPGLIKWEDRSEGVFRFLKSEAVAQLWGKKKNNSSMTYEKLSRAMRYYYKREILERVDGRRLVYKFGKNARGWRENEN
# Method in brief: as §1
# [7] = molecular target: SPI1 (Homo sapiens, UniProt P17947 1-270); conditions: protein: recombinant; tags: N-terminal GST; dsDNA, one strand shown
# Method in brief: as §1
# [8] = molecular target: SPIB (Homo sapiens, UniProt Q01892 1-262); conditions: protein: recombinant; tags: N-terminal GST; dsDNA, one strand shown
# Sequence of SPIB (Q01892 whole entry): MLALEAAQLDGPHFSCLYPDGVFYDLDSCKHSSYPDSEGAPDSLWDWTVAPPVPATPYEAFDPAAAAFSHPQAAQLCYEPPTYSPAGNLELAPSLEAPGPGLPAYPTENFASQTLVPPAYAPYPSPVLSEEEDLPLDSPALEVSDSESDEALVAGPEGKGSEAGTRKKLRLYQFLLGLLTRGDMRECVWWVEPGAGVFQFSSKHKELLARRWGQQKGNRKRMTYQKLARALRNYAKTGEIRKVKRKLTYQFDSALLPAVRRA
# Method in brief: as §1
# [9] = molecular target: T6, ELK3 (Homo sapiens, UniProt P41970 1-407); conditions: protein: recombinant; tags: N-terminal GST; dsDNA, one strand shown
# T6 sequence: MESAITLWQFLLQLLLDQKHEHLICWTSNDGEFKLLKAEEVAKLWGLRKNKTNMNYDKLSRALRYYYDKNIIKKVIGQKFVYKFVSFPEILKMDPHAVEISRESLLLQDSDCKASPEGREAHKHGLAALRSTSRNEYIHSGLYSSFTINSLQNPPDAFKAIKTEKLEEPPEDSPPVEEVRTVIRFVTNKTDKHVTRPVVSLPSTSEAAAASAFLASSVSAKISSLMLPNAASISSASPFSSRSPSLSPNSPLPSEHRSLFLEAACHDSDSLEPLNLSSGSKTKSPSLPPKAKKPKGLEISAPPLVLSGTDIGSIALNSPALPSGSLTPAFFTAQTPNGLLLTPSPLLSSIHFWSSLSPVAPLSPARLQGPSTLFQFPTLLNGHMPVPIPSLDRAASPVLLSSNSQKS
# Method in brief: as §1
# [10] = molecular target: T7, FEV (Homo sapiens, UniProt Q99581 1-238); conditions: protein: recombinant; tags: N-terminal GST; dsDNA, one strand shown
# T7 sequence: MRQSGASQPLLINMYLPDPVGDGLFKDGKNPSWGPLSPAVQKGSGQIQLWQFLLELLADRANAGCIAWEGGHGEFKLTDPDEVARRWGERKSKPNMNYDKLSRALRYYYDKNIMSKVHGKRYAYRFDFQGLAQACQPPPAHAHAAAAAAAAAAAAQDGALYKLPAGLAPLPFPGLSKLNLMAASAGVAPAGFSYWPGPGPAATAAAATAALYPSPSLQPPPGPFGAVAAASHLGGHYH
# Method in brief: as §1
# [11] = molecular target: ETV5 (Homo sapiens, UniProt P41161 1-510); conditions: protein: recombinant; tags: N-terminal GST; dsDNA, one strand shown
# Sequence of ETV5 (P41161 whole entry): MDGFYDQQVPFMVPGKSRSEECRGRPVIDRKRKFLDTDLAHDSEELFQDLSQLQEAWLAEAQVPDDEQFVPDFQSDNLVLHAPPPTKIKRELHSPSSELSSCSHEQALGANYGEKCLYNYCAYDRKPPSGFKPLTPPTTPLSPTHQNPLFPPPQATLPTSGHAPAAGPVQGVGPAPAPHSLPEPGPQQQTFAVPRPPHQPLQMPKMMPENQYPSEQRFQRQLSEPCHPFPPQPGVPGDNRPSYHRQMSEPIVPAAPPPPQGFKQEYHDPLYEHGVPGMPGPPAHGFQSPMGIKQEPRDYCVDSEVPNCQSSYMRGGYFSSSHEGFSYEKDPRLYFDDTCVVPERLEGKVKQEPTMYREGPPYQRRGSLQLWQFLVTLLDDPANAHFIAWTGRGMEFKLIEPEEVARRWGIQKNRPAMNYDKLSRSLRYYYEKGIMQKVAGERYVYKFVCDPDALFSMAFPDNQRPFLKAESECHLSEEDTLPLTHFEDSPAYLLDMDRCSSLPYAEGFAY
# Method in brief: as §1
# [12] = molecular target: HSF1 (Homo sapiens, UniProt Q00613 1-529); conditions: protein: recombinant; tags: N-terminal GST; chain copies: 3; dsDNA, one strand shown
# Sequence of HSF1 (Q00613 whole entry): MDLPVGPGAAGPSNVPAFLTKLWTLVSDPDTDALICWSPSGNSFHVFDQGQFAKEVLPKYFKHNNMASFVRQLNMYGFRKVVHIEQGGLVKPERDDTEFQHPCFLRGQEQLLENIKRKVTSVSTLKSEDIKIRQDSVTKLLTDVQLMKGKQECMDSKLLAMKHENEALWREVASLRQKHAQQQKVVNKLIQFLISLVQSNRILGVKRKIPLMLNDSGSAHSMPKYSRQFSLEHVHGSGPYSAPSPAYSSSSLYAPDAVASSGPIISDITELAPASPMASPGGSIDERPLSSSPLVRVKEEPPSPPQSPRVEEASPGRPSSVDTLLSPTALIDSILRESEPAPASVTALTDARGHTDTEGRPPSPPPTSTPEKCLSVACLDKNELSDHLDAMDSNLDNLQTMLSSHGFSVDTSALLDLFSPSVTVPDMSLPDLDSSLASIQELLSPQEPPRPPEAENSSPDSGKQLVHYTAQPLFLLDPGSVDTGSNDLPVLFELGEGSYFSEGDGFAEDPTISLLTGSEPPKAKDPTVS
# Method in brief: as §1
# [13] = molecular target: T8, SPIC (Homo sapiens, UniProt Q8N5J4 1-248); conditions: protein: recombinant; tags: N-terminal GST; dsDNA, one strand shown
# T8 sequence: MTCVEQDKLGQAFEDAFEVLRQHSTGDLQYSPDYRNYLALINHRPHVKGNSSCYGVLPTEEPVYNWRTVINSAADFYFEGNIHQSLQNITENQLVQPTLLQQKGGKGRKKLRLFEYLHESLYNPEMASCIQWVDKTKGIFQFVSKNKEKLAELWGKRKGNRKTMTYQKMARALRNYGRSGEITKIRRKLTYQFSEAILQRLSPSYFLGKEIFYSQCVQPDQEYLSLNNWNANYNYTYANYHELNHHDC
# Method in brief: as §1
# [14] = molecular target: ELF4 (Homo sapiens, UniProt Q99607 1-663); conditions: protein: recombinant; tags: N-terminal GST; dsDNA, one strand shown
# Sequence of ELF4 (Q99607 whole entry): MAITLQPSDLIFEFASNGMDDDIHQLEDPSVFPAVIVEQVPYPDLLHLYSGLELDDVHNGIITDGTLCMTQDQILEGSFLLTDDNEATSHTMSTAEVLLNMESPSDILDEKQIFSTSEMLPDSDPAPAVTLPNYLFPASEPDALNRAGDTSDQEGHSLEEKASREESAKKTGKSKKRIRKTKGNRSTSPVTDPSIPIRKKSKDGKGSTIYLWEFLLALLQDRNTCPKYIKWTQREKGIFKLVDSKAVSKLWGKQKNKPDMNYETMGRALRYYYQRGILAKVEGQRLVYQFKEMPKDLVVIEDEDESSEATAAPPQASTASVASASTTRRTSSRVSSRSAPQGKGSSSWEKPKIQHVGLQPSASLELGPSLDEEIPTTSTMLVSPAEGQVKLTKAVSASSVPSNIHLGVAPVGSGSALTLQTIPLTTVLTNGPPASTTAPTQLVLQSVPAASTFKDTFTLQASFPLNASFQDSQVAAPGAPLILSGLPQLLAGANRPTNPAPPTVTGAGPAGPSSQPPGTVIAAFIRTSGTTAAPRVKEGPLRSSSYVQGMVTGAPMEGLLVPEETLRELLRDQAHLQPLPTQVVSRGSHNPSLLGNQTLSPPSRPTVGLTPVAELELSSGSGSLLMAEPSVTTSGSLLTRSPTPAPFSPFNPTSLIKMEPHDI
# Method in brief: as §1
# [15] = molecular target: T9, ELK4 (Homo sapiens, UniProt P28324-2 1-405); conditions: protein: recombinant; tags: N-terminal GST; dsDNA, one strand shown
# T9 sequence: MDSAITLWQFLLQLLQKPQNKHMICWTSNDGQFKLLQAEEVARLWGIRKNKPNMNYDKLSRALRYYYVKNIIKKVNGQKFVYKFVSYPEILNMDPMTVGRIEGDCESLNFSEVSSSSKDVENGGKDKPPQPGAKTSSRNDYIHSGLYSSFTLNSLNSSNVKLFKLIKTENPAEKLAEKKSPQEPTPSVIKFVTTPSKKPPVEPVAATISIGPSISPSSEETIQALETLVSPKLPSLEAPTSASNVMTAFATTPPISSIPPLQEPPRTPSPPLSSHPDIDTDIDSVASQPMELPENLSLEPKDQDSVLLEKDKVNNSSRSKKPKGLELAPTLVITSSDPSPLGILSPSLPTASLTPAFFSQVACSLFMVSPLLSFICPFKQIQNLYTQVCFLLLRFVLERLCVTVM
# Method in brief: as §1
# [16] = molecular target: T10, ETV2 (Homo sapiens, UniProt O00321 1-342); conditions: protein: recombinant; tags: N-terminal GST; dsDNA, one strand shown
# T10 sequence: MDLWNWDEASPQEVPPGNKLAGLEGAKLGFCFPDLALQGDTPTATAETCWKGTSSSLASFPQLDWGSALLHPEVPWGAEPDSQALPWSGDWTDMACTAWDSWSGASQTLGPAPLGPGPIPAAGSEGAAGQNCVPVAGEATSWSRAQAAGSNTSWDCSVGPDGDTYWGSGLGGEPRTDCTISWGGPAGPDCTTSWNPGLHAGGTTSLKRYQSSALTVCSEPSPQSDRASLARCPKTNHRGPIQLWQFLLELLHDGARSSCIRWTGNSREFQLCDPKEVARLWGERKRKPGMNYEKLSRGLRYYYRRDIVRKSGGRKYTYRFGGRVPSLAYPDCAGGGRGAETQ
# Method in brief: as §1
# [17] = molecular target: T11, ELF3 (Homo sapiens, UniProt P78545 1-371); conditions: protein: recombinant; tags: N-terminal GST; dsDNA, one strand shown
# T11 sequence: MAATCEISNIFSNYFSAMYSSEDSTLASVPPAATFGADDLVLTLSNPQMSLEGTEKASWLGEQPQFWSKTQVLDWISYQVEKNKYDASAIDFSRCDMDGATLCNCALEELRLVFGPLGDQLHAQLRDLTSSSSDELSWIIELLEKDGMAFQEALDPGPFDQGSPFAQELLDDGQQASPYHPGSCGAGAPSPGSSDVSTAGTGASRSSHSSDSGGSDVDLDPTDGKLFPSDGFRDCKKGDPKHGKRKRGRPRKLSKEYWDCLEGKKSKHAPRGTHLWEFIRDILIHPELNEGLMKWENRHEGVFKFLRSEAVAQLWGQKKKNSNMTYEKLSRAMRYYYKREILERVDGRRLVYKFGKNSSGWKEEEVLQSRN
# Method in brief: as §1
# [18] = molecular target: CRX (Homo sapiens, UniProt O43186 1-299); conditions: protein: recombinant; tags: N-terminal GST; dsDNA, one strand shown
# Sequence of CRX (O43186 whole entry): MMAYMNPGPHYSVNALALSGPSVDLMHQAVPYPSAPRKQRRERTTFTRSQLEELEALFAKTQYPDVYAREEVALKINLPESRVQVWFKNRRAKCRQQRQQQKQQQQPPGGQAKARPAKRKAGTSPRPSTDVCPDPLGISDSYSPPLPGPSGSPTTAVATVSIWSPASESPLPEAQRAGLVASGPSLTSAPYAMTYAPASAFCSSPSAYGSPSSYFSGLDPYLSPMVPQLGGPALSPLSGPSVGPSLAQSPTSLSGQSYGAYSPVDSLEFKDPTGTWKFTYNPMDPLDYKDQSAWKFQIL
# Method in brief: as §1
# [19] = molecular target: ETV1 (Homo sapiens, UniProt P50549 1-477); conditions: protein: recombinant; tags: N-terminal GST; dsDNA, one strand shown
# Sequence of ETV1 (P50549 whole entry): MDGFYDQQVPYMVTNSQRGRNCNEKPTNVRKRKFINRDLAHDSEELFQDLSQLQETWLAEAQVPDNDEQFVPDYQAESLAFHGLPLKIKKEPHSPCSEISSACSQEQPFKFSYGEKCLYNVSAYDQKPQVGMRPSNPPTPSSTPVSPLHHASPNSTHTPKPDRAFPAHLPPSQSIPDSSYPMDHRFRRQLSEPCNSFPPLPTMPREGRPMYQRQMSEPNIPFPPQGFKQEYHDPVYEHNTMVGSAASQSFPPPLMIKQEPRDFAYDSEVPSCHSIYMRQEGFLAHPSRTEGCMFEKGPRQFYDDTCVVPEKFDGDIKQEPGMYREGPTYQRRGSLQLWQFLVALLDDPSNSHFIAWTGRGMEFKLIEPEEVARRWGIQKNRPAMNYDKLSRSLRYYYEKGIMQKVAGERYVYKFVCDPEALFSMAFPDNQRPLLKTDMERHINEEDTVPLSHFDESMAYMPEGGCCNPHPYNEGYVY
# Method in brief: as §1
sequence,measurement,setting,value
TCAATA,binding signal,[1],"1.21 fold enrichment (6-mer frequency, TF over GST control)"
same,binding signal,[2],"1.17 fold enrichment (6-mer frequency, TF over GST control)"
same,binding signal,[3],"1.24 fold enrichment (6-mer frequency, TF over GST control)"
same,binding signal,[4],"1.14 fold enrichment (6-mer frequency, TF over GST control)"
same,binding signal,[5],"1.17 fold enrichment (6-mer frequency, TF over GST control)"
same,binding signal,[6],"1.14 fold enrichment (6-mer frequency, TF over GST control)"
same,binding signal,[7],"1.23 fold enrichment (6-mer frequency, TF over GST control)"
same,binding signal,[8],"1.06 fold enrichment (6-mer frequency, TF over GST control)"
same,binding signal,[9],"1.2 fold enrichment (6-mer frequency, TF over GST control)"
same,binding signal,[10],"1.15 fold enrichment (6-mer frequency, TF over GST control)"
same,binding signal,[11],"1.21 fold enrichment (6-mer frequency, TF over GST control)"
same,binding signal,[12],"1.18 fold enrichment (6-mer frequency, TF over GST control)"
same,binding signal,[13],"1.06 fold enrichment (6-mer frequency, TF over GST control)"
same,binding signal,[14],"1.17 fold enrichment (6-mer frequency, TF over GST control)"
same,binding signal,[15],"1.29 fold enrichment (6-mer frequency, TF over GST control)"
same,binding signal,[16],"1.26 fold enrichment (6-mer frequency, TF over GST control)"
same,binding signal,[17],"1.23 fold enrichment (6-mer frequency, TF over GST control)"
same,binding signal,[18],"1.34 fold enrichment (6-mer frequency, TF over GST control)"
same,binding signal,[19],"1.24 fold enrichment (6-mer frequency, TF over GST control)"

# — publication PMC7862700, “An all-to-all approach to the identification of sequence-specific readers for epigenetic DNA modifications on cytosine”
